# Many of the other results were omitted from the sample, so the strongest signals are more common in it than they were.
# B1: SspB A3vp1 (Streptococcus gordonii), Q54186 (protein)
# chain: MTNEADYQAKLAAYQTELARVQKANADAKATYEKAVEDNKAKNAAIKAENEEIKQRNAVAKTDYEAKLAKYEADLAKYKKEFAAYTAALAEAESKKKQDGYLSEPRSQSLNFKSEPNAIRTIDSSVHQYGQQELDALVKSWGISPTNPDRKKSRAYSYFNAINSNNTYAKLVLEKDKPVDVTYTGLKNSSFNGKKISKVVYTYTLKETGFNDGTKMTMFASSDPTVTAWYNDYFTSTNINVKVKFYDEEGQLMNLTGGLVNFSSLNRGNGSGAIDKDAIESVRNFNGRYIPISGSSIKIHENNSAYADSSNAEKSLGARWNTSEWDTTSSPNNWYGAIVGEITQSEISFNMASSKSGNIWFAFNSNINAIGVPTKPVAPTAPTQPMYETEKPLEPAPVAPSYENEPTPPVKTPDQPEPSKPAAALEHHHHHH
# Legend:
# Assay in all cases: glycan array binding signal (z-score within array); higher = stronger binding
# Details in all cases: glycan notation: IUPAC condensed, linker removed
# [1] = target: Fuc(a1-2)Gal(b1-3)GlcNAc(b1-2)Man(a1-3)[Fuc(a1-2)Gal(b1-3)GlcNAc(b1-2)Man(a1-6)]Man(b1-4)GlcNAc(b1-4)GlcNAc
# How it was run: (§1)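 Glycan array binding is given as a within-array Z-score, which can be read as non-binding when negative. The arrays, 3228 of them, came from the Consortium for Functional Glycomics database and were retained only where the protein sequence was available. Z-scores were averaged across arrays of the same protein sequence at different concentrations or buffers and across linkers.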
# [2] = target: Fuc(a1-2)Gal(b1-4)GlcNAc(b1-2)Man(a1-3)[Fuc(a1-2)Gal(b1-4)GlcNAc(b1-2)Man(a1-6)]Man(b1-4)GlcNAc(b1-4)[Fuc(a1-6)]GlcNAc
# How it was run: as §1
# [3] = target: Fuc(a1-2)[Gal(a1-3)]Gal(b1-3)GlcNAc(b1-3)GalNAc
# How it was run: as §1
# [4] = target: Fuc(a1-2)[GalNAc(a1-3)]Gal(b1-4)GlcNAc
# How it was run: as §1
# [5] = target: Fuc(a1-2)[GalNAc(a1-3)]Gal(b1-4)GlcNAc(b1-2)Man(a1-3)[Fuc(a1-2)[GalNAc(a1-3)]Gal(b1-4)GlcNAc(b1-2)Man(a1-6)]Man(b1-4)GlcNAc(b1-4)[Fuc(a1-6)]GlcNAc
# How it was run: as §1
# [6] = target: Fuc(a1-2)[GalNAc(a1-3)]Gal(b1-4)[Fuc(a1-3)]GlcNAc(b1-3)GalNAc
# How it was run: as §1
# [7] = target: Fuc(a1-2)[GalNAc(b1-3)]Gal
# How it was run: as §1
# [8] = target: Fuc(a1-3)[Gal(b1-4)]GlcNAc(b1-2)Man(a1-3)[Fuc(a1-3)[Gal(b1-4)]GlcNAc(b1-2)Man(a1-6)]Man(b1-4)GlcNAc(b1-4)GlcNAc
# How it was run: as §1
# [9] = target: Gal(a1-3)Gal(b1-4)GlcNAc(b1-2)Man(a1-3)[Gal(a1-3)Gal(b1-4)GlcNAc(b1-2)Man(a1-6)]Man(b1-4)GlcNAc(b1-4)GlcNAc
# How it was run: as §1
# [10] = target: Gal(a1-3)Gal(b1-4)GlcNAc(b1-6)GalNAc
# How it was run: as §1
# Gal(a1-3)GalNAc = target: Gal(a1-3)GalNAc
# How it was run: as §1
# Gal(a1-4)Gal(b1-4)GlcNAc = target: Gal(a1-4)Gal(b1-4)GlcNAc
# How it was run: as §1
# Gal(b1-3)GlcNAc = target: Gal(b1-3)GlcNAc
# How it was run: as §1
# [11] = target: Gal(b1-3)GlcNAc(b1-2)[Gal(b1-3)GlcNAc(b1-6)]Man(a1-6)[Gal(b1-3)GlcNAc(b1-2)Man(a1-3)]Man(b1-4)GlcNAc(b1-4)GlcNAc
# How it was run: as §1
# [12] = target: Gal(b1-3)GlcNAc(b1-6)[Gal(b1-3)]GalNAc
# How it was run: as §1
# [13] = target: Gal(b1-3)[Fuc(a1-4)]GlcNAc(b1-2)Man(a1-3)[Gal(b1-3)[Fuc(a1-4)]GlcNAc(b1-2)Man(a1-6)]Man(b1-4)GlcNAc(b1-4)[Fuc(a1-6)]GlcNAc
# How it was run: as §1
# [14] = target: Gal(b1-3)[Neu5Ac(a2-6)]GlcNAc(b1-4)Gal(b1-4)Glc
# How it was run: as §1
# Gal(b1-4)Gal = target: Gal(b1-4)Gal
# How it was run: as §1
# [15] = target: Gal(b1-4)GlcNAc(a1-6)Gal(b1-4)GlcNAc
# How it was run: as §1
# [16] = target: Gal(b1-4)GlcNAc(b1-2)Man(a1-3)Man(b1-4)GlcNAc(b1-4)GlcNAc
# How it was run: as §1
# [17] = target: Gal(b1-4)GlcNAc(b1-2)Man(a1-3)[Gal(b1-4)GlcNAc(b1-2)Man(a1-6)][Gal(b1-4)GlcNAc(b1-4)]Man(b1-4)GlcNAc(b1-4)[Fuc(a1-6)]GlcNAc
# How it was run: as §1
# [18] = target: Gal(b1-4)GlcNAc(b1-2)[Gal(b1-4)GlcNAc(b1-6)]Man(a1-6)[GlcNAc(b1-4)][Gal(b1-4)GlcNAc(b1-2)Man(a1-3)]Man(b1-4)GlcNAc(b1-4)GlcNAc
# How it was run: as §1
# [19] = target: Gal(b1-4)GlcNAc(b1-3)Gal(b1-4)GlcNAc(b1-2)[Gal(b1-4)GlcNAc(b1-3)Gal(b1-4)GlcNAc(b1-6)]Man(a1-6)[Gal(b1-4)GlcNAc(b1-3)Gal(b1-4)GlcNAc(b1-2)Man(a1-3)]Man(b1-4)GlcNAc(b1-4)GlcNAc
# How it was run: as §1
# [20] = target: Gal(b1-4)GlcNAc(b1-3)Gal(b1-4)GlcNAc(b1-2)[Gal(b1-4)GlcNAc(b1-3)Gal(b1-4)GlcNAc(b1-6)]Man(a1-6)[Gal(b1-4)GlcNAc(b1-3)Gal(b1-4)GlcNAc(b1-2)Man(a1-3)]Man(b1-4)GlcNAc(b1-4)[Fuc(a1-6)]GlcNAc
# How it was run: as §1
# [21] = target: Gal(b1-4)GlcNAc(b1-3)Gal(b1-4)GlcNAc(b1-3)Gal(b1-4)GlcNAc(b1-2)Man(a1-3)[Gal(b1-4)GlcNAc(b1-3)Gal(b1-4)GlcNAc(b1-3)Gal(b1-4)GlcNAc(b1-2)Man(a1-6)]Man(b1-4)GlcNAc(b1-4)[Fuc(a1-6)]GlcNAc
# How it was run: as §1
# [22] = target: Gal(b1-4)GlcNAc(b1-3)Gal(b1-4)GlcNAc(b1-3)Gal(b1-4)GlcNAc(b1-3)Gal(b1-4)GlcNAc(b1-2)Man(a1-3)[Gal(b1-4)GlcNAc(b1-3)Gal(b1-4)GlcNAc(b1-3)Gal(b1-4)GlcNAc(b1-3)Gal(b1-4)GlcNAc(b1-2)Man(a1-6)]Man(b1-4)GlcNAc(b1-4)GlcNAc
# How it was run: as §1
# [23] = target: Gal(b1-4)GlcNAc(b1-3)Gal(b1-4)GlcNAc(b1-3)Gal(b1-4)GlcNAc(b1-3)Gal(b1-4)GlcNAc(b1-3)Gal(b1-4)GlcNAc(b1-2)Man(a1-3)[Gal(b1-4)GlcNAc(b1-3)Gal(b1-4)GlcNAc(b1-3)Gal(b1-4)GlcNAc(b1-3)Gal(b1-4)GlcNAc(b1-3)Gal(b1-4)GlcNAc(b1-2)Man(a1-6)]Man(b1-4)GlcNAc(b1-4)GlcNAc
# How it was run: as §1
# [24] = target: Gal(b1-4)GlcNAc(b1-3)Gal(b1-4)GlcNAc(b1-3)Gal(b1-4)GlcNAc(b1-3)Gal(b1-4)GlcNAc(b1-3)Gal(b1-4)GlcNAc(b1-2)Man(a1-3)[Gal(b1-4)GlcNAc(b1-3)Gal(b1-4)GlcNAc(b1-3)Gal(b1-4)GlcNAc(b1-3)Gal(b1-4)GlcNAc(b1-3)Gal(b1-4)GlcNAc(b1-2)Man(a1-6)]Man(b1-4)GlcNAc(b1-4)[Fuc(a1-6)]GlcNAc
# How it was run: as §1
# [25] = target: Gal(b1-4)GlcNAc(b1-3)Gal(b1-4)GlcNAc(b1-6)[Gal(b1-3)]GalNAc
# How it was run: as §1
# [26] = target: Gal(b1-4)GlcNAc(b1-6)[Gal(b1-3)]GalNAc
# How it was run: as §1
binder,measurement,setting,value
B1,glycan array binding signal (z-score),[1],6.26
same,glycan array binding signal (z-score),[2],-0.372
same,glycan array binding signal (z-score),[3],0.099
same,glycan array binding signal (z-score),[4],-0.651
same,glycan array binding signal (z-score),[5],0.127
same,glycan array binding signal (z-score),[6],3.5
same,glycan array binding signal (z-score),[7],-1.11
same,glycan array binding signal (z-score),[8],0.062
same,glycan array binding signal (z-score),[9],1.84
same,glycan array binding signal (z-score),[10],-0.506
same,glycan array binding signal (z-score),Gal(a1-3)GalNAc,-0.575
same,glycan array binding signal (z-score),Gal(a1-4)Gal(b1-4)GlcNAc,0.692
same,glycan array binding signal (z-score),Gal(b1-3)GlcNAc,-0.432
same,glycan array binding signal (z-score),[11],1.46
same,glycan array binding signal (z-score),[12],0.011
same,glycan array binding signal (z-score),[13],0.75
same,glycan array binding signal (z-score),[14],-0.063
same,glycan array binding signal (z-score),Gal(b1-4)Gal,-0.088
same,glycan array binding signal (z-score),[15],-0.728
same,glycan array binding signal (z-score),[16],-0.334
same,glycan array binding signal (z-score),[17],3.03
same,glycan array binding signal (z-score),[18],0.194
same,glycan array binding signal (z-score),[19],3.16
same,glycan array binding signal (z-score),[20],3.01
same,glycan array binding signal (z-score),[21],3.73
same,glycan array binding signal (z-score),[22],3.61
same,glycan array binding signal (z-score),[23],3.36
same,glycan array binding signal (z-score),[24],3.38
same,glycan array binding signal (z-score),[25],2.1
same,glycan array binding signal (z-score),[26],0.609

# From the supplement of paper PMC8728848
